± gives the standard deviation of the averaged measurements.
Columns and labels:
Experiment in all cases: relative enzymatic activity vs untreated control (fraction); higher = less inhibition
Details in all cases: 100 µM; incubation time: 2 h at 37 C
DNA gyrase = system: DNA gyrase
Description: (§1)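 In vitro enzymatic inhibition assays (ProFoldin kits) for 12 purified essential E. coli enzymes or complexes, each treated with 218 active antibacterial compounds at 100 µM for 2 h at 37°C. Read-outs were fluorescence or absorbance (phosphate detection, dye binding), converted to activity via standard curves and expressed relative to untreated DMSO controls.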

DNA helicase = DNA helicase (UniProt P0ACB1)
DNA helicase, sequence (P0ACB1 whole entry): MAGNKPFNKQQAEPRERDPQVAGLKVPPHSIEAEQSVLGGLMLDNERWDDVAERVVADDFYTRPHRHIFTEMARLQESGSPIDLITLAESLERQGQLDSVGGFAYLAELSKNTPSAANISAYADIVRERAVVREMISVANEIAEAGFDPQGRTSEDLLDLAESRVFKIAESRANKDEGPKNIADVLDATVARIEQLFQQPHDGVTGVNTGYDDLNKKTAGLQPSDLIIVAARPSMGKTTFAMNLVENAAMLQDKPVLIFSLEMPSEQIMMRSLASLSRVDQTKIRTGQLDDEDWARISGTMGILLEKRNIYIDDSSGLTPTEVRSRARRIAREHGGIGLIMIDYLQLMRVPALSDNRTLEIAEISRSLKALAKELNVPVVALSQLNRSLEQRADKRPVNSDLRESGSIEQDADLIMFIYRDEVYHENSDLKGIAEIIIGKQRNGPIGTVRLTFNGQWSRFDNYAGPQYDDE
Description: as §1

DNA ligase = DNA ligase (UniProt B1XA82)
DNA ligase, sequence (B1XA82 whole entry): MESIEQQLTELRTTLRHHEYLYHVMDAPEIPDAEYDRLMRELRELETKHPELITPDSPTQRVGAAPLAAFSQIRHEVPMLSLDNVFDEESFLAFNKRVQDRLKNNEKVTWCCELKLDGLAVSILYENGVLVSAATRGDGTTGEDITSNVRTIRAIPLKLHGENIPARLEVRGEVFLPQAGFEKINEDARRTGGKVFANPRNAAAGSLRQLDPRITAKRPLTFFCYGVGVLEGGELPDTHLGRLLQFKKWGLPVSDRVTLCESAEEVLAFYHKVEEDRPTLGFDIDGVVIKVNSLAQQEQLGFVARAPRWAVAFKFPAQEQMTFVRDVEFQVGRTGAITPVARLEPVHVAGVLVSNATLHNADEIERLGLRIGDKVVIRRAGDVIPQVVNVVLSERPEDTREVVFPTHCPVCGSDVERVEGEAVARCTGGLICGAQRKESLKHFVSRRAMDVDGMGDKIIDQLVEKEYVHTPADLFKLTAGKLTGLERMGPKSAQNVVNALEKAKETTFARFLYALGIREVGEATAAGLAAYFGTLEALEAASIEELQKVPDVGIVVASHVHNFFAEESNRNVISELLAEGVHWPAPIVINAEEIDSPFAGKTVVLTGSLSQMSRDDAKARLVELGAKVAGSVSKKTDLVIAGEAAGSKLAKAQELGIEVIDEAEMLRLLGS
Description: as §1

DNA polymerase = DNA polymerase (UniProt P10443)
DNA polymerase, sequence (P10443 whole entry): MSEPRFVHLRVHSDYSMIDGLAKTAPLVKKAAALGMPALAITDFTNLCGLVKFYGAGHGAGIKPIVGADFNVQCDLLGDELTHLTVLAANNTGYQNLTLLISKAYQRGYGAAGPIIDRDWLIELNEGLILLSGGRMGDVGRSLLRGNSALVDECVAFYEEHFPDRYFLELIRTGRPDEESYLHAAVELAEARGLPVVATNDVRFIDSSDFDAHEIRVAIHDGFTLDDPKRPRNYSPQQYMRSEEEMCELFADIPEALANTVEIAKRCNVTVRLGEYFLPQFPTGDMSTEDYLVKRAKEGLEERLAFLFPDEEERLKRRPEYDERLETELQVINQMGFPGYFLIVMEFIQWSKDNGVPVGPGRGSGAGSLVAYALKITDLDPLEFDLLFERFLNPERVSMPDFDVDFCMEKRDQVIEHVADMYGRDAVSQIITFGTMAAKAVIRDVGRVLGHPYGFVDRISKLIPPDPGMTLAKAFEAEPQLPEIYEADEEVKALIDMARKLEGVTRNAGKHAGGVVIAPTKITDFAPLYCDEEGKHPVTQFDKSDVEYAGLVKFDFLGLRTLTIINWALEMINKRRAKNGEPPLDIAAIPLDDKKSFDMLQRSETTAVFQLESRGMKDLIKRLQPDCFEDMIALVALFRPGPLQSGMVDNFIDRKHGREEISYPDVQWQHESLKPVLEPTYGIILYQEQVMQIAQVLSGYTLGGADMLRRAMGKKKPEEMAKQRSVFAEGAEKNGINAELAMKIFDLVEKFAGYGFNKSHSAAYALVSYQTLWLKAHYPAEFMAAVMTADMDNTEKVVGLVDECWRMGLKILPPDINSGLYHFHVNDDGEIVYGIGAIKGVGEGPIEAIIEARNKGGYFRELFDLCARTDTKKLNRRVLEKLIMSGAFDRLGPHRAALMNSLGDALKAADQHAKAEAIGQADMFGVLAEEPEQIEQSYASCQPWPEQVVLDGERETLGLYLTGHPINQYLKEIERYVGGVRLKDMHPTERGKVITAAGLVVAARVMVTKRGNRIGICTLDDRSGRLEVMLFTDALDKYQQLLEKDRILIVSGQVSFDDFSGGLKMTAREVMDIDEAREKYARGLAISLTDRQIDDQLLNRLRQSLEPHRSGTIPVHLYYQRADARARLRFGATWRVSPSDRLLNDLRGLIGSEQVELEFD
Description: as §1

DNA primase = DNA primase (UniProt P0ABS7)
DNA primase, sequence (P0ABS7 whole entry): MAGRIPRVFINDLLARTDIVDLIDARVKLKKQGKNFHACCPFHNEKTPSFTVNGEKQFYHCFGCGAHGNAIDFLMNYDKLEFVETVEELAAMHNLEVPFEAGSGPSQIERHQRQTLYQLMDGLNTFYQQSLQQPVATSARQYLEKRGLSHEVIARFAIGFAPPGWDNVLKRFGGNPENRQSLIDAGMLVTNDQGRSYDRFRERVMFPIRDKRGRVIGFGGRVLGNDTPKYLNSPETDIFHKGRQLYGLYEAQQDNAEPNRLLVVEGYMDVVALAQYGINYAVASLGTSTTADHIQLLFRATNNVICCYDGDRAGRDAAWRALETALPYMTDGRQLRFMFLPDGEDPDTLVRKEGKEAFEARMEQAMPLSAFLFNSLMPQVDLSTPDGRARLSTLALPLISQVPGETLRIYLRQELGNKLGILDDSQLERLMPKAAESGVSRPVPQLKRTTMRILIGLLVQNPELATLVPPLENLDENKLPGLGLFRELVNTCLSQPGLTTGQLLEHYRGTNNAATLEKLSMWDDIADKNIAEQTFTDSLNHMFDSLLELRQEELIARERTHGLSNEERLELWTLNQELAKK
Description: as §1

GlmU = GlmU (UniProt A7ZTU1)
GlmU, sequence (A7ZTU1 whole entry, looked up): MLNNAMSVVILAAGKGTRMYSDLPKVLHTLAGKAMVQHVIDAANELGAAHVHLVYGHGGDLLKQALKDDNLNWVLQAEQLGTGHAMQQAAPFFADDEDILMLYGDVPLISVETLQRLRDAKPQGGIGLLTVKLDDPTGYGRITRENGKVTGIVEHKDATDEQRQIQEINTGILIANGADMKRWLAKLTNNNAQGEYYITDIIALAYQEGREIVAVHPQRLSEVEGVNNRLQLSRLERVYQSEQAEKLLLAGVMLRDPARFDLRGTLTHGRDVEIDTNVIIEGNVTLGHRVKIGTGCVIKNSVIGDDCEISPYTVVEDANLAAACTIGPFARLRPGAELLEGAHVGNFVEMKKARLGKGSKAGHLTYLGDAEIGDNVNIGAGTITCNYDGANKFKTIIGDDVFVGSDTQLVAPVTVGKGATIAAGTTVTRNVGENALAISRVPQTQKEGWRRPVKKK
Description: as §1

Guanlyate kinase = Guanlyate kinase (UniProt Q0TBG1)
Guanlyate kinase, sequence (Q0TBG1 whole entry): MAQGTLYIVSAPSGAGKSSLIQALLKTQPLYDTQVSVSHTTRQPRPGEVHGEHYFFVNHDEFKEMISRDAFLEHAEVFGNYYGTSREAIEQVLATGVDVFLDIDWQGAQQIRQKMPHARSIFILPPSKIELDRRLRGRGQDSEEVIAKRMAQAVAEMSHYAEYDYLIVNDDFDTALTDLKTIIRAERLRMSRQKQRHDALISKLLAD
Description: as §1

MurA = MurA (UniProt Q3YX52)
MurA, sequence (Q3YX52 whole entry): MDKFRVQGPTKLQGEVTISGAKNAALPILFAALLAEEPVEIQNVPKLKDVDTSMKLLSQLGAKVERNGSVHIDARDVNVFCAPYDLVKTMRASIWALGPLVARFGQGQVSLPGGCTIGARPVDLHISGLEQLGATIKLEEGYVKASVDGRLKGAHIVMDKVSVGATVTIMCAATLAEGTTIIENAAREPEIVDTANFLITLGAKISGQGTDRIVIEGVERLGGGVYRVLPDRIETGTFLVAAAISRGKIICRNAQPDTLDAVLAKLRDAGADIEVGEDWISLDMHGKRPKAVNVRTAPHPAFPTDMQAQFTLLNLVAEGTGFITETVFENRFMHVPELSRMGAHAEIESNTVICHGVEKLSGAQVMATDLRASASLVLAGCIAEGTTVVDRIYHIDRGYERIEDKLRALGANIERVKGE
Description: as §1

MurD = target: T1, MurD (UniProt P14900)
T1 sequence (whole entry): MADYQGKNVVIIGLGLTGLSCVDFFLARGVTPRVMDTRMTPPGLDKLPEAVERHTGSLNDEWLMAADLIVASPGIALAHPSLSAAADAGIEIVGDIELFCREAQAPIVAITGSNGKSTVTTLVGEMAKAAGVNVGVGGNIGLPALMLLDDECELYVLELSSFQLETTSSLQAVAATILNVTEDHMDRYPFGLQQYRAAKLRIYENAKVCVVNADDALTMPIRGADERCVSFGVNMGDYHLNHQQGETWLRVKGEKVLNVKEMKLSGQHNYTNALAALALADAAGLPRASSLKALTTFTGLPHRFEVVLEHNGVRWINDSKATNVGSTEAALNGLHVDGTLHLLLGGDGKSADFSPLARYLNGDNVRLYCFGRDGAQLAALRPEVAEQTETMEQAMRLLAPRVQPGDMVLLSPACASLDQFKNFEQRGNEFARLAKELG
Description: as §1

MurF = target: T2, MurF (UniProt P11880)
T2 sequence (whole entry): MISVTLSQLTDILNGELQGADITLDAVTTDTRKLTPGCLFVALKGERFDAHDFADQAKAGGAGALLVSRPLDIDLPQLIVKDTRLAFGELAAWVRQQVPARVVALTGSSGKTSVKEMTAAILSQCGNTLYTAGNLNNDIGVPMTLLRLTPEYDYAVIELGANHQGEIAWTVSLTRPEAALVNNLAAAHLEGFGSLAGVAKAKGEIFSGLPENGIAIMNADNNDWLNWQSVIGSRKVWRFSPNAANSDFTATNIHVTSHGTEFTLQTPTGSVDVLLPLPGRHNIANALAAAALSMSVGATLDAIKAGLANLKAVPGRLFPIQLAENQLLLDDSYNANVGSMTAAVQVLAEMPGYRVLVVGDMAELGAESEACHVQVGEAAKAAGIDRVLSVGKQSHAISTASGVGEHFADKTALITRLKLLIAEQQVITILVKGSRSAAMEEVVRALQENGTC
Description: as §1

RNA polymerase = system: RNA polymerase
Description: as §1

| Structure (SMILES) | relative enzymatic activity (DNA gyrase) | relative enzymatic activity (DNA helicase) | relative enzymatic activity (DNA ligase) | relative enzymatic activity (DNA polymerase) | relative enzymatic activity (DNA primase) | relative enzymatic activity (GlmU) | relative enzymatic activity (Guanlyate kinase) | relative enzymatic activity (MurA) | relative enzymatic activity (MurD) | relative enzymatic activity (MurF) | relative enzymatic activity (RNA polymerase) |
| --- | --- | --- | --- | --- | --- | --- | --- | --- | --- | --- | --- |
| CO/N=C(\C(=O)N[C@@H]1C(=O)N2C(C(=O)O)=C(CSc3nnnn3C)CS[C@H]12)c1csc(N)n1 | 1.08 ± 0.03 | 0.544 ± 0.23 | 0.749 ± 0.049 | 1.15 ± 0.25 | 0.827 ± 0.017 | 1.09 ± 0.046 | 0.883 ± 0.091 | 0.157 ± 0.032 | 0.611 ± 0.42 | 1.16 ± 0.11 | 0.8391 ± 0.00096 |
| O=C(O)c1c(O)c2c([nH]c1=O)CCCC2 | 0.374 ± 0.066 | 0.479 ± 0.056 | 1.18 ± 0.34 | 1.08 ± 0.16 | 0.752 ± 0.029 | 0.975 ± 0.042 | 0.874 ± 0.041 | 0.769 ± 0.13 | 0.611 ± 0.39 | 0.899 ± 0.18 | 0.636 ± 0.18 |
| NC(=O)N/N=C/c1ccc([N+](=O)[O-])o1 | 0.691 ± 0.48 | 0.657 ± 0.29 | 0.974 ± 0.26 | 1.04 ± 0.16 | 0.761 ± 0.072 | 1.006 ± 0.004 | 0.751 ± 0.048 | 0.504 ± 0.021 | 0.507 ± 0.66 | 0.962 ± 0.21 | 0.734 ± 0.088 |
| CC[C@H]1OC(=O)[C@H](C)[C@@H](O[C@H]2C[C@@](C)(OC)[C@@H](O)[C@H](C)O2)[C@H](C)[C@@H](O[C@@H]2O[C@H](C)C[C@H](N(C)C)[C@H]2O)[C@](C)(OC)C[C@@H](C)C(=O)[C@H](C)[C@@H](O)[C@]1(C)O | 0.647 ± 0.56 | 0.732 ± 0.33 | 0.901 ± 0.15 | 1.15 ± 0.22 | 0.831 ± 0.025 | 1.03 ± 0.0049 | 0.97 ± 0.048 | 0.856 ± 0.12 | 0.58 ± 0.37 | 0.942 ± 0.24 | 0.862 ± 0.13 |
| CON=C(C(=O)NC1C(=O)N2C(C(=O)O)=C(CSC(=O)c3ccco3)CSC12)c1csc(N)n1.Cl (stereo not drawn) | 0.933 ± 0.033 | 0.388 ± 0.053 | 1.07 ± 0.033 | 0.476 ± 0.67 | 0.657 ± 0.15 | 0.844 ± 0.063 | 0.949 ± 0.12 | 0.0647 ± 0.013 | 0.551 ± 0.37 | 0.95 ± 0.2 | 0.832 ± 0.051 |
| N[C@@H]1CN(c2c(F)cc3c(=O)c(C(=O)O)cn([C@@H]4C[C@@H]4F)c3c2Cl)CC12CC2 | 0.186 ± 0.26 | 0.435 ± 0.025 | 0.852 ± 0.06 | 1.1 ± 0.085 | 0.84 ± 0.012 | 0.987 ± 0.012 | 1 ± 0.11 | 0.524 ± 0.094 | 0.591 ± 0.41 | 1.31 ± 0.28 | 0.979 ± 0.15 |
| CN(C)C1C(O)=C(C(N)=O)C(=O)C2(O)C(O)=C3C(=O)c4c(O)ccc(Cl)c4C(O)C3CC12.Cl (stereo not drawn) | 0.59 ± 0.38 | 0.359 ± 0.13 | 1.03 ± 0.047 | 1.16 ± 0.26 | 0.64 ± 0.12 | 1.005 ± 0.0054 | 0.874 ± 0.1 | 0.133 ± 0.045 | 0.593 ± 0.41 | 0.937 ± 0.17 | 0.804 ± 0.072 |
| CO/N=C(\C(=O)N[C@@H]1C(=O)N2C(C(=O)O)=C(C[N+]3(C)CCCC3)CS[C@H]12)c1csc(N)n1 | 0.284 ± 0.099 | 0.202 ± 0.28 | 1.11 ± 0.05 | 1.12 ± 0.18 | 0.722 ± 0.012 | 0.943 ± 0.023 | 1.06 ± 0.074 | 0.144 ± 0.026 | 0.591 ± 0.42 | 1.15 ± 0.066 | 0.575 ± 0.11 |
